Bioassay records as filed in PubChem.
CHX counter: affects cycloheximide protein synthesis inhibition readout, counter-screen; cell reporter, cycloheximide protein synthesis inhibition counterscreen; max response, %; 12% of 300,000 active; AID 2314; in the data active = max response mostly above about 13%, no sharp cut-off; inactive = mostly below about 14%; also: read at 38.3 µM for the half of the compounds with a filed dose
Tb PYK inh: T. brucei pyruvate kinase inhibition. Q57TT1. TbPYK enzyme, Kinase-Glo Plus ATP luminescence, 45 min. Potency, µM (series often up to 76.8 µM), most hits filed as inhibitors. 0.12% of 410,000 active. AID 624173; also: nearly all actives have a fitted effect of over 50% in size
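Glycolytic pyruvate kinase of T. brucei was incubated with substrate, test compound and 130 uM ADP for 45 minutes at room temperature. Luminescent Kinase-Glo Plus signal was measured after 10 minutes.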
LmPK inh: LmPK (Leishmania mexicana) enzyme inhibition | purified LmPK, Kinase-Glo ATP luminescence, 1 h | Potency, µM (top dose mostly 57.5 µM), most hits filed as inhibitors | 0.37% of 290,000 active
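Purified LmPK (0.1 nM) converted ADP (0.1 mM) to ATP with PEP (0.5 mM) in imidazole buffer pH 7.2 with KCl and MgCl2, 1 h at room temperature. ATP was read by Kinase-Glo luminescence; data normalized to uninhibited and no-enzyme controls.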
RE007 growth inh: less growth of the S. pombe RE007 Vpr strain; S. pombe RE007 Vpr strain, BacTiter-Glo ATP luminescence, 24 h; Potency, µM (series often up to 92.2 µM), actives largely listed as inhibitors; 0.21% of 360,000 active; active = well fitted falling curve with a large enough effect; also: nearly all actives have a fitted effect of over 50% in size
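Fission yeast strain RE007, carrying one chromosomally integrated HIV-1 vpr copy, was seeded at OD 0.01 in PMG+AL medium with 23 nL pinned compound. After 24 h at 30 °C and 99% humidity, viability was read by BacTiter-Glo luminescence.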
Giardia FBPA inh: Giardia lamblia aldolase inhibition; purified Giardia FBPA; 0.71% of 290,000 active; Potency, µM (highest dose often 59.6 µM), most hits filed as inhibitors; also: nearly all actives have a fitted effect of over 55% in size
Target sequence (A8B2U2 whole entry, looked up): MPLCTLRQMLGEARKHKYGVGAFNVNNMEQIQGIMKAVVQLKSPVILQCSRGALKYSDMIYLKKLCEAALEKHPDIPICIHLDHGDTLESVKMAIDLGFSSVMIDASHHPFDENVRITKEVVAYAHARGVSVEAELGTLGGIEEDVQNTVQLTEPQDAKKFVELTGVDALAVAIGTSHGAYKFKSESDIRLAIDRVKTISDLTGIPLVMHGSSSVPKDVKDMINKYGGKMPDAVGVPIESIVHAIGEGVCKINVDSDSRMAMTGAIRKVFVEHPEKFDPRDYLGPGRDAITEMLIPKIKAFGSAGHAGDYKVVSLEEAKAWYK
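Giardia FBPA (40 nM reagent) was preincubated 10 min at RT with compound (up to 57.5 uM final), then substrate plus GAPDH/TPI/NAD/arsenate coupling system with diaphorase/resazurin was added; resorufin fluorescence (525/598 nm) was read after 20 min.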
Shiga inhibitor: Shiga toxin inhibition; 9.2% of 290,000 active; inhibition, % at 38.7 µM; AID 2315; Vero cells, Shiga toxin protein synthesis inhibition reporter; in the data active = inhibition mostly above about 28%, no sharp cut-off; inactive = mostly below about 43%
A number is an active result; [ ] = remark or other dose. This excerpt belongs to a sample that is enriched for hits. Unless noted, calls follow the shape of the dose curve; as a rule, active = well fitted curve in the direction sought with a large enough effect; inconclusive = small, poorly fitted or top-dose-only effect, or another doubt; inactive = no such curve, though single readings can be large; an effect the other way counts as inactive or inconclusive.

For CCCn1nnc(NC(=O)c2ccc(F)cc2)n1 the results were CHX counter 48.2, Tb PYK inh inactive, LmPK inh inactive, RE007 growth inh inactive, Giardia FBPA inh inactive and Shiga inhibitor 56.6.
For CCN(CC)c1ccc(NC(=O)c2cnn3c(C(F)F)cc(-c4ccccc4)nc23)cc1 the results were Tb PYK inh inactive.
Screening COc1ccc(OC)c(C2=Nn3c(nnc3-c3cccc(OC)c3OC)SC2)c1 returned CHX counter inactive, Giardia FBPA inh inactive and Shiga inhibitor inactive.
Screening Cc1ccc(COc2ccc(CNCCCN3CCCCCC3=O)cc2)cc1 returned CHX counter 26, Tb PYK inh inactive, LmPK inh inactive, RE007 growth inh inactive, Giardia FBPA inh inconclusive and Shiga inhibitor 70.
For Cc1ccc(C)c(CSc2cn(CC(=O)N3CCCC3)c3ccccc23)c1 the results were Tb PYK inh inactive.
CCCCn1c(NCc2ccccc2O)nc2ccccc21 was read as CHX counter inactive, Tb PYK inh inactive, LmPK inh inactive, RE007 growth inh inactive, Giardia FBPA inh inactive and Shiga inhibitor inactive.
For Cc1ccc(S(=O)(=O)c2ccc([N+](=O)[O-])o2)cc1 the results were Tb PYK inh inactive and RE007 growth inh 7.94µM.
`Cc1onc(-c2ccccc2)c1C(=O)Nc1ccc2c(c1)OCCO2` gave CHX counter inactive, Tb PYK inh inactive, LmPK inh inactive, RE007 growth inh inactive, Giardia FBPA inh inactive and Shiga inhibitor inactive.
For CC1Cn2c(C(=O)NCc3cccc(Br)c3)cc3cccc(c32)S1 (stereo not given) the results were Tb PYK inh inactive[15.4 µM].
For Cc1ccc(NC(=O)c2sc3nc(-c4cccs4)ccc3c2N)cc1F the results were Tb PYK inh inactive.
Screening O=C(c1cc(COc2ccc(F)cc2Cl)on1)N1C[C@H]2CC[C@H]1C2 returned CHX counter 40, Tb PYK inh inactive, LmPK inh inactive, RE007 growth inh inactive and Shiga inhibitor 66.
CN(C)c1ccc(-c2nnn(CC(=O)NCc3ccc4c(c3)OCO4)n2)cc1 was read as CHX counter 27.5, Tb PYK inh inactive, LmPK inh inactive, RE007 growth inh inactive, Giardia FBPA inh inactive and Shiga inhibitor inactive.
Screening CCOC(=O)C1=C(C)N=c2s/c(=C/c3ccco3)c(=O)n2C1c1cccc(OC)c1 (stereo not given) returned CHX counter 21, Tb PYK inh inactive, LmPK inh inactive, RE007 growth inh inactive, Giardia FBPA inh inactive and Shiga inhibitor inactive.
`Cc1cnn(-c2cc(N/N=C/c3cccc(F)c3)ncn2)c1` gave CHX counter inactive, Tb PYK inh inactive, LmPK inh inactive, RE007 growth inh inactive, Giardia FBPA inh inactive and Shiga inhibitor inactive.
COCCCNC(=O)c1ccc(-c2csc(C)n2)cc1 was read as CHX counter 38, Tb PYK inh inactive, LmPK inh inactive, RE007 growth inh inactive, Giardia FBPA inh inactive and Shiga inhibitor 90.
For CCOC(=O)C1Oc2ccccc2C(c2ccccc2)=C1C(C)=O (stereo not given) the results were CHX counter inactive, Giardia FBPA inh inactive and Shiga inhibitor inactive.
`Cc1cc(=O)[nH]c(S/C=C/c2ccccc2)n1` gave CHX counter 28, Tb PYK inh inactive, LmPK inh 13µM, RE007 growth inh inconclusive, Giardia FBPA inh inactive and Shiga inhibitor 58.
Screening S=C(Nc1cccc(Cl)c1)NC1CCCCC1 returned CHX counter inactive, Tb PYK inh inactive, LmPK inh inactive, RE007 growth inh inactive, Giardia FBPA inh inactive and Shiga inhibitor inactive.
For Cc1ccc(/C(C#N)=C\c2ccc(N3CCOCC3)o2)cc1 the results were CHX counter 88, Tb PYK inh inconclusive, LmPK inh inactive, RE007 growth inh inconclusive, Giardia FBPA inh inconclusive and Shiga inhibitor 133.
`COc1ccc(NC(=O)COC(=O)Cc2c(F)cccc2Cl)cc1` gave CHX counter 45, Tb PYK inh inactive, LmPK inh inactive, RE007 growth inh inactive, Giardia FBPA inh inactive and Shiga inhibitor 33.
CCOc1ccc(NC(=O)Cn2c(=O)n(CC3CCC(C(=O)NCCc4ccccc4)CC3)c(=O)c3ccccc32)cc1 (stereo not given) was read as Tb PYK inh inactive.
Screening Cc1nn(CC(=O)N2CCCc3ccccc32)c(C)c1[N+](=O)[O-] returned CHX counter 28, Tb PYK inh inactive, LmPK inh inactive, RE007 growth inh inactive, Giardia FBPA inh inactive and Shiga inhibitor inactive.
Cc1nc2cc(Nc3nnc(-c4ccccc4)c4ccccc34)ccc2n1C was read as CHX counter 45.1, Tb PYK inh inactive, LmPK inh inactive, RE007 growth inh inactive, Giardia FBPA inh inactive and Shiga inhibitor inactive.
COc1ccccc1NC(=O)c1ccc2c(c1)OCO2 was read as CHX counter 50, Tb PYK inh inactive, LmPK inh inactive, RE007 growth inh inactive, Giardia FBPA inh inactive and Shiga inhibitor 82.
Screening COc1ccc(-c2cc(C(F)(F)F)n3nc(C)c(-c4ccccc4)c3n2)cc1OC returned Tb PYK inh inactive.
Screening CC(=O)N1N=C(c2ccc(C)cc2)CC1c1ccc2c(c1)OCO2 (stereo not given) returned CHX counter 45, Tb PYK inh inactive, LmPK inh inactive, RE007 growth inh inactive, Giardia FBPA inh inactive and Shiga inhibitor 52.
`COc1ccc(Nc2ncnc3ccccc23)c(OC)c1` gave CHX counter inactive, Tb PYK inh inactive, LmPK inh inactive, RE007 growth inh inactive, Giardia FBPA inh inactive and Shiga inhibitor inactive.
For O=c1c2ccccc2oc2ccc(Oc3ccccc3)cc12 the results were CHX counter 41, Tb PYK inh inactive, LmPK inh inactive, RE007 growth inh inactive, Giardia FBPA inh inconclusive and Shiga inhibitor 42.
For O=C(Nc1ccc(-c2nc3ccccc3s2)c(OC(=O)c2ccccc2)c1)c1ccccc1 the results were CHX counter 29.5, Tb PYK inh inactive, LmPK inh inactive, RE007 growth inh inactive, Giardia FBPA inh inactive and Shiga inhibitor inactive.
Screening O=C(N/N=C/c1cn(-c2ccccc2)nc1-c1cccnc1)c1cccnc1 returned CHX counter inactive, Tb PYK inh inactive, LmPK inh inactive, RE007 growth inh inactive, Giardia FBPA inh inactive and Shiga inhibitor inactive.
For Cn1ncc(Cl)c1C(=O)NCc1ccc(Cl)cc1 the results were CHX counter inactive, Tb PYK inh inactive, LmPK inh inactive, RE007 growth inh inactive, Giardia FBPA inh inactive and Shiga inhibitor inactive.
Screening S=c1[nH]nc(COc2ccc(Cl)cc2)n1-c1ccc(Cl)cc1 returned CHX counter inactive, Tb PYK inh inconclusive, LmPK inh inactive, RE007 growth inh inactive and Giardia FBPA inh inconclusive.
COc1ccc2nc(SCC(=O)NC(C)C)[nH]c2c1 was read as CHX counter inactive, Tb PYK inh inactive, LmPK inh inactive, RE007 growth inh inactive, Giardia FBPA inh inactive and Shiga inhibitor inactive.
Screening CC(=O)NC1=NC(=O)/C(=C/c2cc(C)n(-c3cccc(C(=O)O)c3)c2C)S1 returned CHX counter inactive, Tb PYK inh inconclusive, LmPK inh inactive, RE007 growth inh inactive, Giardia FBPA inh inactive and Shiga inhibitor inactive.
